Rab9 promoter act: Rab9 promoter activation; Huh7 Rab9 promoter-luciferase reporter, luminescence, 24 h; AID 485297; Potency, µM (titrated, usually from 9.22 µM), for inactives: at the top dose activation, negative = inhibition, usual class: activators; hit rate 2.8% among 320,000; also: % of control where 0% means no effect; nearly all actives have a fitted effect of over 60% in size
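Huh7 cells stably carrying a Rab9 promoter-luciferase reporter, 1500 cells per well in OP-MEM I with 10% FBS, treated with compound 24 hours at 37C. Luciferase activity read by luminescence after 10 minutes with Amplite reagent.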
SMN2 splice up: SMN2 splice variant enhancement; Potency, µM (titrated, usually from 46.1 µM), without a hit: at the top dose activity change, positive = activation, most hits filed as activators; AID 1458; HEK293 SMN2-luciferase splicing reporter, luminescence, 30-36 h; hit rate 2.8% among 210,000; also: % of control where 0% means no effect; nearly all actives have a fitted effect of over 55% in size
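HEK293 cells carry an SMN2 […]–luciferase reporter in which exon 7 inclusion puts luciferase in frame. Cells were plated 10-12 h before compound addition, then incubated 30-36 h at 37C. ONE-Glo luminescence was read; sodium butyrate at 4.5 mM final served as control.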
Luc counter: blocks Kinase-Glo luciferase, a counter-screen artifact | Q27757 | Kinase-Glo luciferase, ATP luminescence, 8 min | Potency, µM (titrated, usually from 38.3 µM), without a hit: top-dose activity change, negative = inhibition, most hits filed as inhibitors | hit rate 0.28% among 200,000 | AID 1379; also: % is scaled to controls: 0 for no effect and ±100 for the full control effect; nearly all actives have a fitted effect of over 60% in size
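Compound is pinned into ATP-containing buffer (10 uM ATP, imidazole pH 7.2, 7 mM MgCl2). Kinase-Glo luciferase reagent is then added. Light output is recorded following an 8-min room-temperature incubation.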
FLuc modulator: firefly luciferase modulation, counter-screen for miR-21 project; Potency, µM (doses to about 57.5 µM), inactives show at the highest dose activity change, negative = inhibition, actives largely listed as inhibitors; P08659; purified FLuc, Km substrates, luminescence inhibition; hit rate 6.9% among 360,000;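 also: plate controls were vehicle for no effect and reference inhibitor for full effect; nearly all actives have a fitted effect of over 55% in size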
Target sequence (P08659 whole entry, looked up): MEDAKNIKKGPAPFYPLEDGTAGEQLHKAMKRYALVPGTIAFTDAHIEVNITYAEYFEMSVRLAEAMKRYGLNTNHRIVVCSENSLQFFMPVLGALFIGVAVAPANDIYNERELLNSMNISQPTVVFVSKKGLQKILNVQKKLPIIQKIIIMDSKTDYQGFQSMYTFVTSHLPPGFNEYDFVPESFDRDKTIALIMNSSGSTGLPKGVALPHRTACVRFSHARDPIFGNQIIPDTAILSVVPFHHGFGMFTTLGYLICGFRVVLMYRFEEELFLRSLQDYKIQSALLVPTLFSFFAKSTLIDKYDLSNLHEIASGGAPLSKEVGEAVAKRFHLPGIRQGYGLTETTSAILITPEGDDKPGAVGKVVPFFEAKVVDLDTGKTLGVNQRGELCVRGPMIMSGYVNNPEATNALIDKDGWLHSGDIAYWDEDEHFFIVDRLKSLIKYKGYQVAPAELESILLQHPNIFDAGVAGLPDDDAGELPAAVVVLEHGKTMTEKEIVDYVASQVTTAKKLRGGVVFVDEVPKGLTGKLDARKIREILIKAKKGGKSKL
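Purified P. pyralis luciferase, 10 nM final, with Km-level 10 uM D-luciferin and 10 uM ATP in 50 mM Tris acetate pH 7.5, 10 mM Mg acetate, 0.01% Tween-20, 0.05% BSA; 6-point qHTS titration about 60 µM downward; luminescence read.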
ELG1 genotox: induces genotoxicity in HEK293T cells with luciferase-tagged ELG1. HEK293T ELG1-luciferase reporter, luminescence, 16 h. hit rate 1.3% among 330,000. Potency, µM (titrated, usually from 46 µM), without a hit: top-dose activity change, positive = activation, actives largely listed as activators; also: % of control where 0% means no effect; nearly all actives have a fitted effect of over 60% in size
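HEK293T cells expressing luciferase-tagged ELG1 were treated with compound or DMSO for 16 hr at 37°C. Luciferase activity was then read after 30 min with ONE-Glo at room temperature; rising signal flags genetic stress.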
NPC1 prom act: activators of NPC1 promoter. Potency, µM (doses to about 9.22 µM), without a hit: at the top dose activation, actives largely listed as activators. hit rate 2.4% among 320,000. Huh7 NPC1 promoter luciferase reporter, 24 h. AID 485313; also: % of control where 0% means no effect; nearly all actives have a fitted effect of over 60% in size
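Luciferase expression driven by the NPC1 promoter was measured in stably transfected Huh7 cells after a 24 h compound incubation, using a luciferase reagent and a luminescence read.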
An asterisk follows results filed as active; ? = inconclusive; · = not tested or not shown; [ ] = dose if it differs, or a comment. Rows were chosen to be rich in hits. Some 7.5% of all compounds tested hit in one or more screens of this group. Calls follow the shape of the dose curve; as a rule, active = well fitted curve in the direction sought with a large enough effect; inconclusive = small, poorly fitted or top-dose-only effect, or another doubt; inactive = no such curve, though single readings can be large; an effect the other way counts as inactive or inconclusive. Potency is read from the fitted curve at half-maximal effect.

SMILES	Rab9 promoter act	SMN2 splice up	Luc counter	FLuc modulator	ELG1 genotox	NPC1 prom act
COc1cc(NC(=O)c2ccccc2)c(C)cc1NC(=O)CC(CC(=O)O)c1ccccc1 (stereo not drawn)	0%	·	·	13µM*	5%	2%
CC(C)C(=O)Nc1ccc(NC(=O)c2cccs2)cn1	?	7%	9%	?	18µM*	?
Cc1nc(-c2ccccn2)sc1C(=O)Nc1ccc(F)cc1F	4µM*	8%	-3%	-16%	?	10%
O=C(NC(=S)Nc1ccc2cn[nH]c2c1)c1ccccc1	4.5µM*	18µM*	-1%	19µM*	3%	3.5µM*
Cc1ccc(OCC(=O)Nc2ccc(Cl)cc2)c([N+](=O)[O-])n1	?	·	·	·	?	2.8µM*
CN(CC(=O)NCCc1ccc(S(N)(=O)=O)cc1)S(=O)(=O)c1cccc2nsnc12	1%	·	·	-2%	-7%	17%
CCn1c(CNC(C)=O)nnc1SCC(=O)c1ccc(Br)cc1	0%	?	-3%	-3%	-1%	-5%
CC(C)NC(=O)c1ccc2c3n(nc2c1)-c1ccccc1CO3	?	·	·	0.43µM*	?	0.28µM*
Cc1ccc(Cn2cnc3nc4c(cc3c2=O)CC(C)CC4)cc1 (stereo not drawn)	·	·	·	12µM*	·	·
CCNc1ncc2nc(-c3ccc(OC)cc3)c(=O)n(-c3ccc(OC)cc3)c2n1	·	-12%	-2%	·	·	·
CCOC(=O)CC[C@H](NC(=O)Cn1cnc2c(NCc3ccccc3)ncnc21)C(=O)OCC	·	·	·	·	1%	·
O=C(Nc1nc2c(s1)CCCC2)c1ccc2ncsc2c1	?	0.5µM*	-12%	2.4µM*	?	?
COc1ccc(Cn2c(=O)n(-c3ccc(F)c(Cl)c3)c(=O)c3c2c2cc(OC)ccc2n3C)cc1	·	·	·	0%	·	·
CCc1ccccc1NC(=O)Cn1ccn(Cc2ccccc2)c(=O)c1=O	·	·	·	-6%	·	·
N#C/C(=C/c1cn(CC(=O)O)c2ccccc12)C(=O)Nc1ccccc1	-8%	·	4%	15µM*	2%	-3%
CSc1sc(-c2n[nH]c(=S)n2C)c2c1C=CCC2	0%	·	·	-3%	0%	-6%
O=C(CSc1nccn1Cc1ccc(Cl)cc1)Nc1ccc2c(c1)OCO2	·	·	·	-17%	·	·
Cc1cccc(Nc2nnc(SC3CCOC3=O)s2)c1C (stereo not drawn)	3%	1%	-1%	?	0%	-4%
COc1ccc(OCCOC(=O)c2cccs2)cc1	-8%[1.84 µM]	0%	-10%	17µM*	23µM*	1%
COc1ccccc1C(=O)NC(=S)Nc1cccnc1Cl	1µM*	·	·	2.4µM*	0.82µM*	1.1µM*
CCOC(=O)CNC(=O)c1sc(NC(=O)c2cccc(F)c2)nc1C	14%	18%	-5%	21µM*	?	8%
COc1ccc(/C=N\NC(=O)C2COc3ccccc3O2)cc1O (stereo not drawn)	-3%	·	·	24µM*	7%	-1%
O=C(NCCC1=CCCCC1)c1cc2ccccc2oc1=O	3%	·	·	4.8µM*	?	-1%
COc1cc2c(cc1OC)C(c1cccc([N+](=O)[O-])c1)N(C(=O)CCC(=O)O)CC2 (stereo not drawn)	10%	·	·	-2%	0%	-7%
Cc1ccc(CC(=O)Nc2nc3c(s2)CCCC3)cc1	8%	·	-2%	?	26%	9%
SMILES	Rab9 promoter act	SMN2 splice up	Luc counter	FLuc modulator	ELG1 genotox	NPC1 prom act
Cc1ccc(NC(=O)C2CCCN(C(=O)c3ccc(Cl)cc3)C2)cc1C (stereo not drawn)	?	-15%	6%	27µM*	9%	16%
COCC(C)n1c(C)cc(C(=O)CSc2nc3ccccc3c(=O)[nH]2)c1C (stereo not drawn)	21%	-42%	-5%	?	-7%	13%
Clc1ccc(C2Nc3cccc4cccc(c34)N2)cc1	17%	·	·	19µM*	-8%	22%
Cc1cc(C(=O)Nc2nc3c(s2)CCCC3)cs1	1µM*	?	?	0.6µM*	?	?
CCNc1nnc(-c2ccc(C)cc2)o1	4µM*	24%	-6%	15µM*	?	3.5µM*
COc1ccc(-n2nc(C(=O)NCC(=O)N3CCN(c4ccccc4)CC3)c3ccccc3c2=O)c(OC)c1	?	·	·	0.54µM*	0%	?
CC(C)NC(=O)c1cc(-c2cccs2)nc2ccccc12	0%	·	·	-11%	-11%	-3%
COc1cccc2sc(Nc3nnc(-c4ccc(F)cc4)o3)nc12	-9%	6%	-2%	24µM*	?	-3%
CC(C)CN1CC2(CCN(C(=O)c3ccco3)CC2)C1	·	5%	-4%	·	·	·
NC(=O)C1CC(=O)N(c2ccc(OCc3c(F)cccc3Cl)cc2)C1 (stereo not drawn)	1%	·	1%	-12%	0%	-6%
CCN(C(=O)Cn1nnc(-c2ccccc2)n1)C1CCS(=O)(=O)C1 (stereo not drawn)	-2%	·	·	6%	2%	-4%
COc1ccc(Cc2nnc(SCC(=O)NC3(C#N)CCCCC3)n2N)cc1	0%	·	·	-1%	0%	-4%
Cc1ccc(NC(=S)N2CCSC2c2cccs2)cc1 (stereo not drawn)	0%	-11%	-4%	15µM*	11%	3%
CC(C)(C)C1CCc2c(C(=O)NNC(=O)CCC(=O)O)csc2C1 (stereo not drawn)	1%	-1%	-3%	27µM*	1%	-2%
CCN(Cc1ccccc1)c1ncnc2c1cnn2-c1ccc(F)cc1	·	·	·	7.6µM*	·	·
CN(C)C(=O)COC(=O)/C=C/c1cn(-c2ccccc2)nc1-c1cccs1	0%	7%	1%	19µM*	-5%	-3%
COc1ccc(/C(N)=N/OC(=O)CSc2ccc(C)cc2)cc1	-1%	-18%	-1%	?	11%	-2%
CCOC(=O)c1cc(-c2ccc(OC)cc2)nn1Cc1ccccc1	·	20%	·	7.6µM*	·	·
O=C(N/N=C/c1ccc(Br)s1)c1ccco1	?	·	·	21µM*	?	?
COC(=O)c1ccc(Cn2c(=O)cc(C(F)(F)F)c3c(C)nn(C)c32)cc1	·	·	·	-1%	·	·
C/C(=N\OCC(=O)Nc1ccccc1C(=O)O)c1cccs1	16%	·	·	21µM*	2%	13%
C=CCNc1nc(N)c(C(=O)Nc2cc(C)on2)s1	?	11µM*	-4%	17µM*	16%	?
O=C(CN1CCN(C(=O)CNC(=O)c2ccc3c(c2)OCO3)CC1)Nc1cccc(F)c1	-1%	·	·	0%	4%	-2%
COc1cc(NC(=O)c2ccc3c(c2)OCO3)c2ncccc2c1	10%	-63%	-3%	1.9µM*	6%	15%
COc1ccccc1OCc1ccc(C(=O)N(C)C)o1	-8%	?	-7%	?	18%	2%
COCCOC(=O)c1c(C)oc2ccc(OCc3ccccc3)cc12	-2%	-7%	-1%	-20%	-1%	-1%
CCn1nnnc1SCC(=O)N1CCCCC1	-4%	·	·	2%	3%	-2%
